The panel holds about 83,000 compounds, 20% with a hit somewhere; the sample as a whole holds those more often.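 Cell lines were cultured in 96-well plates, exposed to a single compound concentration, and assessed for percent growth 48 hours later.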 A number with no mark means an inactive call. Active and inactive are the calls of the source. Rule for the calls: active = growth percent below 10; inactive = the rest.
Assays:
Experiment in all cases: NCI-60 one-dose screen, 48 h (100 = growth as untreated, 0 = no growth, -100 = all killed)
Conditions in all cases: 10 µM
SK-MEL-2 melanoma = tested on: SK-MEL-2 melanoma
SN12C renal = tested on: SN12C renal
UO-31 renal = tested on: UO-31 renal
TK-10 renal = tested on: TK-10 renal
ACHN renal = tested on: ACHN renal
CAKI-1 renal = tested on: CAKI-1 renal
A498 renal = tested on: A498 renal
CCRF-CEM leukemia = tested on: CCRF-CEM leukemia
MOLT-4 leukemia = tested on: MOLT-4 leukemia
SR leukemia = tested on: SR leukemia
RPMI-8226 leukemia = tested on: RPMI-8226 leukemia
OVCAR-8 ovarian = tested on: OVCAR-8 ovarian
OVCAR-5 ovarian = tested on: OVCAR-5 ovarian
OVCAR-4 ovarian = tested on: OVCAR-4 ovarian
SK-OV-3 ovarian = tested on: SK-OV-3 ovarian
IGROV1 ovarian = tested on: IGROV1 ovarian
OVCAR-3 ovarian = tested on: OVCAR-3 ovarian
HS 578T breast = tested on: HS 578T breast
NCI/ADR-RES ovarian = tested on: NCI/ADR-RES ovarian

Row | Structure (SMILES) | growth (SK-MEL-2 melanoma) | growth (SN12C renal) | growth (UO-31 renal) | growth (TK-10 renal) | growth (ACHN renal) | growth (CAKI-1 renal) | growth (A498 renal) | growth (CCRF-CEM leukemia) | growth (MOLT-4 leukemia) | growth (SR leukemia) | growth (RPMI-8226 leukemia) | growth (OVCAR-8 ovarian) | growth (OVCAR-5 ovarian) | growth (OVCAR-4 ovarian) | growth (SK-OV-3 ovarian) | growth (IGROV1 ovarian) | growth (OVCAR-3 ovarian) | growth (HS 578T breast) | growth (NCI/ADR-RES ovarian)
1 | CCCCC(=O)N(c1ccc(Nc2c3ccccc3nc3cc([N+](=O)[O-])ccc23)cc1)S(C)(=O)=O | 109% | 69.3% | 36.7% | 95.8% | 43.1% | 59.9% | 78.8% | 33.2% | 22.8% | 5.36% (active) | 35% | 71.7% | 96.9% | 81% | 80% | 48.7% | 88.3% | 88.3% | 101%
2 | COc1cc2c3c(cccc3c1)C(=O)N(CCN1CCCC1)C2=O | -8.39% (active) | 29.7% | -3.17% (active) | -6.26% (active) | 7.6% (active) | 14.2% | -22.1% (active) | 18.9% | 4.5% (active) | 2.44% (active) | 12.2% | 6.43% (active) | 34.1% | 21.6% | 34.1% | 23.5% | 0.462% (active) | 27.1% | 13%
3 | COc1ccccc1NC1=C(N2CCCCC2)C(=O)c2ccccc2C1=O | 98.2% | 84.6% | 75.3% | 96.2% | 88% | 85.8% | 39.4% | 72.5% | 58.8% | 76.3% | 40.2% | 84.7% | 96.2% | 69.7% | 102% | 100% | 87% | 93.3% | 87.3%
4 | COc1cc(-c2nc3cc(Cl)c(Cl)cc3[nH]2)ccc1OCC(=O)NN | 95.9% | 78.7% | 71.1% | 126% | 72.6% | 41% | 83.1% | 59.8% | 67.8% | 77.4% | 107% | 76.4% | 98.1% | 85.3% | 93.3% | 86.6% | 93% | 95.1% | 87.8%
5 | Cc1cc2cc3c(=O)[nH]c(=O)cc-3n(CC(O)C(O)C(O)CO)c2cc1C (centres undefined) | 120% | 113% | 99.2% | 125% | 75.1% | 87.9% | 109% | 105% | 99.8% | 111% | 106% | 97.3% | 106% | 109% | 99.1% | 112% | 103% | 101% | 105%
6 | COc1ccc(-c2nc(-c3ccccc3)c(-c3ccccc3)[nH]2)cc1OC1CCCC1 | 66.2% | 62.5% | 67.4% | 88.4% | 54.4% | 71% | -9.35% (active) | 50.7% | 40.8% | 41.9% | 56.6% | 74.9% | 82.7% | 81.6% | 89.3% | 105% | 81.4% | 86.5% | 79.5%
7 | COc1ccc(-c2nc(-c3nc4ccc(C)cc4[nH]3)c3ccccn23)cc1 | 47% | 44.9% | 14.4% | 69.4% | 55.6% | 46.9% | 19.6% | 18.7% | 40.4% | 33.2% | -6.44% (active) | 6.19% (active) | 88.5% | 44.1% | 85.9% | 36.5% | 72.6% | 74.7% | 22.6%
8 | Cc1cc(/C=C2\SC(=Nc3ccccc3)N(C3CCCC3)C2=O)c(C)n1-c1ccc(Cl)cc1 | -77.3% (active) | -51.4% (active) | -91.9% (active) | -90.9% (active) | -76.3% (active) | -59.9% (active) | -88.3% (active) | -9.97% (active) | -18% (active) | -36.8% (active) | -43.3% (active) | -38% (active) | -24.9% (active) | -35.3% (active) | -90.5% (active) | -48.6% (active) | -85.1% (active) | -12.8% (active) | 0.0476% (active)
9 | COC(=O)C1(C(=O)OC)C2C(=O)C3C(C21)C3(C(=O)OC(C)(C)C)C(=O)OC(C)(C)C (centres undefined) | 127% | 107% | 85.4% | 128% | 102% | 90% | 108% | 102% | 105% | 113% | 93.8% | 104% | 102% | 101% | 121% | 109% | 114% | 97.9% | 104%
10 | Cc1ccc(-c2cc(-c3cccc(Nc4ccnc5cc(Cl)ccc45)c3)nc3nc(N)[nH]c(=O)c23)cc1 | 87.6% | 96.6% | 78.1% | 112% | 105% | 94.8% | 109% | 56.1% | 81.8% | 48.9% | 92.8% | 92.5% | 108% | 111% | 111% | 76.7% | 92.7% | 104% | 100%
11 | C/C(=N\NC(=S)N1CCCC1)c1ccccn1 | 13.8% | 14.3% | -3.72% (active) | 28.5% | 15.5% | 6.32% (active) | -5.14% (active) | 0.145% (active) | 3.06% (active) | 6.59% (active) | 12.9% | 11.1% | 40.3% | 3.92% (active) | 26.5% | -3.85% (active) | 23.8% | 31.8% | -5.31% (active)
12 | N#Cc1c(-c2ccccc2)nc(SCC(=O)N2CCOCC2)[nH]c1=O | 107% | 99.1% | 71.9% | 110% | 98.5% | 94.1% | 93.5% | 95.1% | 83.5% | 90.1% | 99% | 99.3% | 103% | 104% | 90.7% | 112% | 110% | 108% | 103%
13 | Fc1ccc(-c2cc(C(Cl)Cl)no2)cc1 | 116% | 97.6% | 78.7% | 131% | 102% | 84.9% | 99.3% | 93.1% | 108% | 106% | 96.1% | 109% | 101% | 92.2% | 112% | 106% | 98.2% | 93% | 108%
14 | COc1ccc(S(=O)(=O)Nc2ccc(OCc3nnc(-c4ccc(Cl)cc4)o3)c(F)c2)cc1 | 40.6% | 68.1% | 51.3% | 57.6% | 56.6% | 54.6% | 47% | 54.5% | 36% | 18.4% | 31.6% | 60.4% | 98.5% | 45.5% | 78.8% | 79.4% | 71.8% | 86.3% | 45.7%
15 | COc1ccc(/C=C2\CCC3C(CCCC34OCCO4)C2=O)cc1 (centres undefined) | 88.4% | 96.8% | 80.5% | 95.3% | 93.6% | 80.2% | 106% | 79.1% | 78.2% | 35.5% | 81.2% | 97.2% | 91.7% | 100% | 97.1% | 83% | 75% | 106% | 75.8%
16 | CC(=O)N(O)c1ccc(/C=C/c2ccccc2)cc1 | 92.7% | 26.5% | -30.8% (active) | 4.86% (active) | -18.1% (active) | 0.955% (active) | -78.8% (active) | 26.5% | 41.8% | 9.19% (active) | 46.8% | 32.1% | 33.1% | 54.7% | 9.48% (active) | -14% (active) | 42% | 61.7% | 22.6%

From PubChem BioAssay (NCI)
